{
  "source": "ChEMBL document CHEMBL3988442",
  "about": "“University of Dundee, Small-Polar-MMV Screening Library” (2021)",
  "note": "About 900 (1.7%) of roughly 53,000 compounds showed an effect of 50% or more. The list comes from a sample in which strong results are over-represented; it also holds similar structures and randomly drawn compounds.",
  "data": [
    {"test_system": "Mycobacterium tuberculosis", "assay": "Cornell - Phenotypic assay to identify agents that inhibit growth of Mycobacterium tuberculosis", "type": "functional", "set-up": "scale not given: direction of the effect not stated beside the values", "settings": "10 mM as filed; unlikely as a test dose", "units": {"Percent Effect": "%"}, "values": [
      {"smiles": "Cn1c(CN2CCN(CC3CCCO3)CC2)nc2ccccc21", "note": "(stereo not given)", "Percent Effect": 22.41},
      {"smiles": "Cc1cc(C)n(C2CCN(c3ncnc4sc5c(c34)CCNC5)C2)n1", "note": "(stereo not given)", "Percent Effect": 11.06},
      {"smiles": "Cc1nc(N2CCOCC2)nc(C)c1NC(=O)Cc1ccc(Cl)cc1", "Percent Effect": -26.81},
      {"smiles": "Cc1ccc(CNCc2cccc3cn[nH]c23)c(OC2CCOC2)c1", "note": "(stereo not given)", "Percent Effect": 31.88},
      {"smiles": "CN(C)CCNc1ccc(-c2nc(COc3ccccc3)no2)cn1", "Percent Effect": 16.69},
      {"smiles": "Cc1ccc(CN2CCC3(C2)C(=O)N(CC(C)C)c2ccccc23)s1", "note": "(stereo not given)", "Percent Effect": 50.09},
      {"smiles": "Cc1cc(C(C)(O)CNC(=O)C2(C)CCCC2)c(C)o1", "note": "(stereo not given)", "Percent Effect": 32.83},
      {"smiles": "COc1cc(C(=O)Nc2nc(C)no2)ccc1C", "Percent Effect": 102.2},
      {"smiles": "CC(=O)N1CCCC1CCc1ccc(Cl)nn1", "note": "(stereo not given)", "Percent Effect": 30.13},
      {"smiles": "COCCCN(Cc1ccccn1)S(=O)(=O)c1ccc(OC)cc1", "Percent Effect": -5.527},
      {"smiles": "CN(C1CCCCC1)S(=O)(=O)N1CCN(Cc2ccon2)CC1", "Percent Effect": 27.01},
      {"smiles": "O=C(NCCn1ccnc1)N1CCN(Cc2cccs2)CC1", "Percent Effect": -4.677},
      {"smiles": "CCc1cc(NCCN2CCNC2=O)n2nccc2n1", "Percent Effect": -6.964},
      {"smiles": "O=C(NCCC1COc2ccccc2O1)c1ccc(-c2cn[nH]c2)nc1", "note": "(stereo not given)", "Percent Effect": 4.189},
      {"smiles": "Cc1cccnc1CN1CCN(c2noc(-c3ccccc3)n2)CC1", "Percent Effect": 16.84},
      {"smiles": "CNc1ncc2c(n1)CN(CCc1ccc(C)cc1)C2=O", "Percent Effect": 8.766},
      {"smiles": "O=C(NCCN1CCOCC1)Nc1cnc2cc(Cl)ccc2c1O", "Percent Effect": -4.322},
      {"smiles": "Cn1nc(COc2cccnc2)c2c1CCN(CC1CC1)C2.O=C(O)C(F)(F)F.O=C(O)C(F)(F)F", "Percent Effect": -1.302},
      {"smiles": "Cc1cc(F)ccc1N1CCCC(NC2CCSCC2)C1=O", "note": "(stereo not given)", "Percent Effect": -0.6719},
      {"smiles": "CCC(C)NC(=O)CS(=O)(=O)Cc1ccccc1Cl", "note": "(stereo not given)", "Percent Effect": 2.34},
      {"smiles": "Cn1ccc(-c2cc(C(=O)N3CCC(O)CC3)c3ccccn23)n1", "Percent Effect": -33.58},
      {"smiles": "CCCn1ncc(-c2ccnc(N[C@@H]3C[C@@H]4CC[C@H]3C4)n2)c1C", "Percent Effect": 88.15},
      {"smiles": "O=C(NCCc1ccccc1)NCC(O)c1cccs1", "note": "(stereo not given)", "Percent Effect": 16.84},
      {"smiles": "Cc1nn(C)c(=O)c2nn(-c3ccc(F)cc3)c(C)c12", "Percent Effect": 2.323},
      {"smiles": "COC(=O)C(C)NC(=O)CSCc1nc(O)c2cc(C(C)C)sc2n1", "note": "(stereo not given)", "Percent Effect": 10.11},
      {"smiles": "COc1ccccc1C(=O)N1CCC(Nc2ccc(C)nn2)CC1", "Percent Effect": 2.292},
      {"smiles": "Cc1nc(C)n(CC2CCCN(c3ncnc4ccccc34)C2)n1", "note": "(stereo not given)", "Percent Effect": -29.18},
      {"smiles": "CCc1c(C)nc(SCc2ccccn2)[nH]c1=O", "Percent Effect": 11.8},
      {"smiles": "O[C@@H]1CN(c2nc3ccccc3o2)CC[C@H]1c1ccc2c(c1)OCO2", "Percent Effect": 1.12},
      {"smiles": "O=C(NCCCOCC1CCCO1)c1cccnc1N1CCCC1", "note": "(stereo not given)", "Percent Effect": 105.2},
      {"smiles": "Cc1cnc(C)c(N2CCCC(CO)(Cc3ccccc3C)C2)n1", "note": "(stereo not given)", "Percent Effect": 5.498},
      {"smiles": "Cc1ccc(N2N=C(C(N)=O)S(=O)(=O)c3cccnc32)cc1", "Percent Effect": 106.9},
      {"smiles": "CC(C)N(C)S(=O)(=O)N(C)Cc1ccc2c(c1)OCO2", "Percent Effect": -6.095},
      {"smiles": "CC(OCC1CC1)C(=O)N1CCCN(Cc2nccn2C(C)C)CC1", "note": "(stereo not given)", "Percent Effect": 14.16},
      {"smiles": "Cc1c(C(=O)N2CCC(C(=O)c3nc4ccccc4s3)CC2)cnn1C", "Percent Effect": 60.09},
      {"smiles": "CC(C)C[C@H](N)COc1cccc(F)c1Oc1cccc(Cl)c1", "Percent Effect": 106.7},
      {"smiles": "CC(C)c1nc(N2CCN3CCCC3C2)c2cnn(C)c2n1", "note": "(stereo not given)", "Percent Effect": 62.47},
      {"smiles": "Cl.O=C(c1ccnc(C2CCNCC2)c1)N1CCCC1", "Percent Effect": -26.15},
      {"smiles": "O=C(NCc1ccccc1CN1CCOCC1)c1ccc(Br)cc1F", "Percent Effect": 8.243},
      {"smiles": "CCOc1cccc2c1OCC(C(=O)NS(=O)(=O)c1ccc(Br)s1)=C2", "Percent Effect": -17.73},
      {"smiles": "COc1cccc(C2SCC(=O)Nc3ccsc32)c1OC", "note": "(stereo not given)", "Percent Effect": 25.58},
      {"smiles": "CCN(C)C(=O)c1cc(-c2ccn(C(C)C)n2)n2ccccc12", "Percent Effect": 68.36},
      {"smiles": "COc1ccc(NC(=O)Cn2nc(C)c(C(C)=O)c2C)cc1", "Percent Effect": 109.6},
      {"smiles": "CS(=O)(=O)N1CCC2(CC1)CN(CC1CCOC1)c1ccccc12.O=C(O)C(F)(F)F", "note": "(stereo not given)", "Percent Effect": 24.53},
      {"smiles": "Cc1cc(C[C@@H]2CCC[C@H]2NCc2cc(C)c(O)c(C)c2)on1.O=C(O)CC(O)(CC(=O)O)C(=O)O", "Percent Effect": 77.55},
      {"smiles": "COCCO[C@H]1CCN(C(=O)c2cccnc2)[C@H]1Cc1cnn(C)c1.O=C(O)C(F)(F)F", "Percent Effect": 12.42},
      {"smiles": "CCC1CCCCN1C(=O)Cn1nc(-c2cc(C)oc2C)cc(N)c1=O", "note": "(stereo not given)", "Percent Effect": 52.47},
      {"smiles": "Cn1cc(NC(=O)N2CCC(CN3CCCC3)CC2)ccc1=O", "Percent Effect": 1.194},
      {"smiles": "CC(=O)N1CCC(c2nc(C)cc(-c3ccccc3C(=O)O)n2)CC1", "Percent Effect": -42.06},
      {"smiles": "Cc1cc(NCCSc2nccn2C)n2nc(C)c(C)c2n1", "Percent Effect": 27.83},
      {"smiles": "CC(=O)N1CCC(Cc2cccc(-c3ccnn3C)n2)CC1", "Percent Effect": 35.75},
      {"smiles": "CCc1ccccc1NCc1nc2[nH]c(C)c(C)c(=O)n2n1", "Percent Effect": -10.14},
      {"smiles": "O=C(O)C(F)(F)F.c1ccc(CN2CCc3ncnc(-c4ccsc4)c3CC2)nc1", "Percent Effect": 15.9},
      {"smiles": "O=C(O)C(F)(F)F.c1cc(-c2ccc3c(c2)CCC32CCN(c3nncs3)CC2)ccn1", "Percent Effect": 20.52},
      {"smiles": "O=C(O)C(F)(F)F.O=C(O)C(F)(F)F.c1cnc(N2CC3(CCN(Cc4cccnc4)C3)C2)nc1", "Percent Effect": -25.95},
      {"smiles": "Cn1nccc1-c1cncc(C2CCCN(S(C)(=O)=O)C2)n1", "note": "(stereo not given)", "Percent Effect": 20.84},
      {"smiles": "CCC(O)Cn1nc(-c2ccc(C(=O)O)cc2)cc1-c1cccc(F)c1", "note": "(stereo not given)", "Percent Effect": -3.821},
      {"smiles": "Cc1ccc(F)cc1C(=O)N1CCOCC12CCCC2", "Percent Effect": 20.33},
      {"smiles": "CCCc1nc(N2CCCCC2)c2c(n1)c(C)nn2CC", "Percent Effect": -11.73},
      {"smiles": "CCc1c(C)nc(-n2nc(-c3cccs3)cc2N)[nH]c1=O", "Percent Effect": 106.9},
      {"smiles": "O=C(NCCCN1CCCC1=O)c1nc(-c2ccc3[nH]ccc3c2)no1", "Percent Effect": 3.66},
      {"smiles": "CCc1ccc(CN(C)C(=O)C(c2ccccc2F)N(C)C)nc1", "note": "(stereo not given)", "Percent Effect": 0.2159},
      {"smiles": "CCC(C)(C)NC(=O)c1nnn(-c2cccc3c2CCN(C)C3)c1C", "Percent Effect": -0.0817},
      {"smiles": "Cc1nc(C)c(C(=O)N2CCc3nnc(C4CCCCN4C)n3CC2)o1", "note": "(stereo not given)", "Percent Effect": 19.3},
      {"smiles": "O=C(NCc1ccccn1)[C@@]12CCO[C@@H]1CCN(Cc1ccccn1)C2.O=C(O)C(F)(F)F.O=C(O)C(F)(F)F.O=C(O)C(F)(F)F", "Percent Effect": -14.31}
    ]}
  ]
}
